Sampled rows, rich in hits. Any-hit rate of the full collection: about 4.1%.
MRP reversal: MRP-mediated drug resistance reversal; differential viability (reversal), % at 10 µM; AID 602; 85,000 compounds, 0.04% hits; H69AR cells + 2 uM doxorubicin, CellTiter-Glo, 72 h;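 active = viability drop by adding the cancer drug above about 55%, with treated viability meeting a 40% cutoff, limit read from the data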;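 also: larger differential means the compound sensitizes cells more to doxorubicin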
Cav32 inh: blocks human Cav3.2 T-type calcium channel. O95180. Cav3.2-expressing cells, Fluo-4 calcium fluorescence FDSS; stronger effect = lower value. B-score at 10 µM. 100,000 compounds, 4% hits;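 active = single-dose well whose peak fluorescence ratio is a statistical outlier from its plate by either plate-standardised score or position-corrected B-score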
Mac1 fbg enh: enhancers of human CD11b/CD18 binding to fibrinogen | P05107+P11215 | AID 1499 | 93,000 compounds, 0.07% hits | K562 CD11b/CD18 adhesion to fibrinogen, ATPlite luminescence | activation, % at 10 µM;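 active = 10 µM primary screen giving 50% or more activity, confirmed by 40% or more on retest at that dose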
PTK2B oligo ant: antagonists of human Pyk2 oligomerization; Q14289; Q293 cells, Pyk2 FERM NanoBiT luminescence; stronger effect = lower value; 99,000 compounds, 0.83% hits; AID 1347419; z-score (the deposit names both 25 µM and 10 µM);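 active = Z-score of -3 or lower, scaled per plate to the spread of control and sample wells; inactive = z-score above -3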;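 also: negative z-score means lost luminescence so less FERM oligomerization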
Target sequence (Q14289 whole entry, looked up): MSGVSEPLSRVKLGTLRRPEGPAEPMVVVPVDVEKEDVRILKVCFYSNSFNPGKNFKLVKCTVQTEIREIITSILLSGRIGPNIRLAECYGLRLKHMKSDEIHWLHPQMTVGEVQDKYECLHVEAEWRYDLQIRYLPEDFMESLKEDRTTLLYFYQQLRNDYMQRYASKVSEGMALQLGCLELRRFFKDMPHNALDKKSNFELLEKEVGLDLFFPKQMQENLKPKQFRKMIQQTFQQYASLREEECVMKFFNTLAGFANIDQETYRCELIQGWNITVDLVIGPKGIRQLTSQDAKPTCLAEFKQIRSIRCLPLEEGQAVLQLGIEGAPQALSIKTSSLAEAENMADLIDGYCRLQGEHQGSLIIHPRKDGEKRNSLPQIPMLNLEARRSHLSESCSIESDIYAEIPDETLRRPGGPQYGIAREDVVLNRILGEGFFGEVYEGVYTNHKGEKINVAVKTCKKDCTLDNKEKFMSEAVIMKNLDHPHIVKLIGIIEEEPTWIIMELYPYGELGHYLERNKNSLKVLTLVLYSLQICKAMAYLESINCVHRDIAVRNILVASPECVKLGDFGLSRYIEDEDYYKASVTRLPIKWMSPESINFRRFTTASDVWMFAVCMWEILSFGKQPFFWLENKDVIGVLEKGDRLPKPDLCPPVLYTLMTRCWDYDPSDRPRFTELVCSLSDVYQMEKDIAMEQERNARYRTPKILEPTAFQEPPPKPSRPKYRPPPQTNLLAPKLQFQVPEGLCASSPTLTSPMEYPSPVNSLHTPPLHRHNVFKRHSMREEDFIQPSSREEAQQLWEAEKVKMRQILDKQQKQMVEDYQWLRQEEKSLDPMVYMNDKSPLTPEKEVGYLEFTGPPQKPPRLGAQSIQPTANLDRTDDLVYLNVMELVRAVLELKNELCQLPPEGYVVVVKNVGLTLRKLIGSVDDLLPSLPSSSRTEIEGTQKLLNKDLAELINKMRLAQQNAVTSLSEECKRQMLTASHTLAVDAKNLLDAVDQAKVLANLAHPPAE
MRP-1 activ: activators of MRP-1; AID 799; 140,000 compounds, 0.61% hits; H69AR cells + doxorubicin, viability rescue, CellTiter-Glo; viability increase, % at 10 µM;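 active = viability gain under doxorubicin at or above a set limit, the compound median plus 3 SD, cut at about 4.7% in these data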;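 also: MRP-1 overexpressing cells given doxorubicin 25 µM after compound pretreatment; 18-22 h compound pretreatment then 72 h with doxorubicin before readout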
Mac1 fbg inh: blocks human CD11b/CD18 adhesion to fibrinogen; P05107+P11215; K562 CD11b/CD18 adhesion to fibrinogen, ATPlite luminescence; Mn2+ added to activate the integrin; inhibition, % at 10 µM; 93,000 compounds, 0.54% hits; AID 1497;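 active = primary inhibition of 50% or more at 10 µM, then 40% or more on retest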
Of the large screens only hits and unclear results are named; the others gave an inactive call.

Cc1ccc(C(=O)Nc2cccc(N(C)S(C)(=O)=O)c2)cc1S(=O)(=O)Nc1ccccc1	PTK2B oligo ant -3.1 (no result: MRP reversal)
Cc1cccc(/C=C2/SC(=O)N(Cc3ccccc3)C2=O)n1	none (no result: MRP reversal)
CCOC(=O)c1ccc(NC(=O)NC2CC3CCC(C2)N3Cc2nnnn2Cc2ccco2)cc1 (stereo unspecified)	Cav32 inh -6.1 (no result: Mac1 fbg enh, Mac1 fbg inh)
c1ccc(CN2CCN(C3=Nc4cccc5cccc3c45)CC2)cc1	none
Cc1ccc(-c2nc(C3CCCN(S(=O)(=O)c4ccc(C)cc4)C3)no2)cc1 (stereo unspecified)	none (no result: Cav32 inh, PTK2B oligo ant)
Cc1nn2c(N3CCN(C4CCCC4)CC3)cc(C(C)(C)C)nc2c1-c1ccccc1	none
O=C(Cc1cccs1)N1CCCC(c2nc3c(nnn3Cc3ccccc3Cl)c(=O)[nH]2)C1 (stereo unspecified)	none
O=C(CN1CCN(S(=O)(=O)c2ccccc2)CC1)Nc1ccc(Cl)c(Cl)c1	Cav32 inh -3.7 (no result: MRP reversal)
Cc1cc(C)cc(-n2c(C)cc(/C=C3\C(=N)N4N=C(CC(C)C)SC4=NC3=O)c2C)c1	MRP-1 activ 4.7 (no result: MRP reversal, Cav32 inh, Mac1 fbg enh, PTK2B oligo ant, Mac1 fbg inh)
Cc1ccc(S(=O)(=O)NNC(=O)c2snnc2C)cc1	none
CCOC(=O)c1sc2nc(N3CCOCC3)c3c(c2c1N)CCN(Cc1ccccc1)C3	none
Cc1cccc(/C=N\NC(=O)c2csnn2)c1	none (no result: MRP reversal, Mac1 fbg enh, Mac1 fbg inh)
CCCCNc1oc(-c2ccc(OC)cc2)nc1S(=O)(=O)c1ccccc1	MRP-1 activ 6.2
Cc1cc(NC(=O)Cn2c(=O)n(Cc3ccccc3)c(=O)c3ccccc32)no1	none (no result: MRP reversal, Cav32 inh)
CC(C)N(CCNC(=O)C1CCC(=O)N1Cc1ccc(F)cc1)Cc1ccccc1 (stereo unspecified)	none
O=C(Nc1ccc2ccccc2c1)C(c1ccccc1)C1CCCC1 (stereo unspecified)	none (no result: MRP reversal, Cav32 inh, Mac1 fbg enh, PTK2B oligo ant, Mac1 fbg inh)
CCc1ccc(OCc2ccc(C(=O)NCc3ccccn3)o2)cc1	Cav32 inh -3.9
CCOC(=O)C1(Cc2ccc(O)cc2)NC(c2ccco2)C2C(=O)N(c3ccccc3F)C(=O)C21 (stereo unspecified)	none
CC(C)CC(C(=O)Nc1oc(-c2ccccc2)c(-c2ccccc2)c1C#N)N1C(=O)c2ccccc2C1=O (stereo unspecified)	PTK2B oligo ant -3.7 (no result: Mac1 fbg enh, Mac1 fbg inh)
Cc1ccc(CNn2cnnc2SCc2ccc(F)cc2)cc1	none (no result: Mac1 fbg enh, Mac1 fbg inh)
COc1ccc(C(c2nnnn2C2CCCC2)N2CCc3ccccc3C2)cc1OC (stereo unspecified)	Cav32 inh -3.97
COC(=O)c1sc(S(=O)(=O)Nc2ccc(C)cc2)c(C(=O)OC)c1C	none (no result: MRP reversal, Cav32 inh, Mac1 fbg enh, PTK2B oligo ant, Mac1 fbg inh)
COc1cc([N+](=O)[O-])ccc1NC(=S)Nc1cc(C(=O)OC(C)C)cc(C(=O)OC(C)C)c1	none (no result: MRP reversal, Cav32 inh, PTK2B oligo ant)
Cc1cccc(-n2c(-c3csc(C)c3C)n[nH]c2=S)c1	none (no result: MRP reversal, Cav32 inh, Mac1 fbg enh, PTK2B oligo ant, Mac1 fbg inh)
CCOC(=O)C1CCCN(CC(=O)NC2=Nc3ccccc3N=C(C)C2c2ccccc2)C1 (stereo unspecified)	Cav32 inh -6.21
O=C(c1cc2c(=O)n3ccccc3nc2s1)N1CCOCC1	none (no result: MRP reversal, Cav32 inh)
C/C(=N\O)C(=O)OC1CC(C)CCC1C(C)C (stereo unspecified)	Cav32 inh -4.7
CC(=O)N1N=C(c2ccccc2)CC1c1cn(C)c2ccccc12 (stereo unspecified)	none (no result: MRP reversal, Cav32 inh, Mac1 fbg enh, Mac1 fbg inh)
C/C(=N\O)c1ccccc1C(=O)O	PTK2B oligo ant -3.3
CCOC(=O)/C=C1\SCC(=O)N1CCOc1cccc(Br)c1	Cav32 inh -4.29
O=C(CSc1ncn[nH]1)Nc1nnc(-c2ccccc2)s1	MRP-1 activ 7.2 (no result: PTK2B oligo ant)
CC(C)CCN1CC(C(=O)NCc2ccccc2)CC1=O (stereo unspecified)	Cav32 inh -5.3
COc1ccc(C(C)=O)cc1CSc1nnc(Nc2ccccc2C)s1	MRP-1 activ 6.0 (no result: MRP reversal, Cav32 inh, Mac1 fbg enh, PTK2B oligo ant, Mac1 fbg inh)
Cc1cccc(/C=N\NC(=O)c2sccc2-n2cccc2)c1	Cav32 inh -4.1 (no result: MRP reversal, Mac1 fbg enh, Mac1 fbg inh)
CCOC(=O)c1ccc2c(c1)C1C=CCC1C(C(=O)O)N2 (stereo unspecified)	Mac1 fbg enh 116 (no result: MRP reversal, PTK2B oligo ant)
CC(C)C(=O)NC(Nc1cc(C(F)(F)F)ccc1Cl)C(Cl)(Cl)Cl (stereo unspecified)	none (no result: MRP reversal, Cav32 inh, Mac1 fbg enh, PTK2B oligo ant, Mac1 fbg inh)
O=C(COc1ccc(Cl)cc1Cl)Nc1ccccn1	Mac1 fbg inh 99
O=C(NCc1ccccc1)N1CCN(c2ccc(F)cc2)CC1	Cav32 inh -4.3 (no result: Mac1 fbg enh, Mac1 fbg inh)
CN(Cc1ccccc1)C(=O)COC(=O)c1cc(-c2ccc(Cl)s2)nc2ccccc12	none (no result: MRP reversal)
CCN(CC)c1ccc2c(Cl)c(Br)c(=O)oc2c1	Cav32 inh -6.4 (no result: Mac1 fbg enh, Mac1 fbg inh)
O=C(c1ccccc1C(=O)N1CCN(c2ccccc2F)CC1)N1CCN(c2ccccc2F)CC1	Cav32 inh -3.9
CCOCCCNC(=S)N1CCN(C(=O)C(=O)Nc2ccc(C(=O)OC)cc2)CC1	none (no result: MRP reversal, Cav32 inh, PTK2B oligo ant)
COC(=O)c1sccc1NC(=O)CSc1ccccc1NS(=O)(=O)c1ccc(Br)cc1	none (no result: MRP reversal)
CCOC(=O)CSc1nc2cc(C(=O)NCc3ccco3)ccc2c(=O)n1C1CCCCC1	none
CCOC(=O)c1c(CN2CCN(Cc3ccccc3)CC2)n(C)c2cc(Br)c(OC)cc12	Cav32 inh -7
CCOC(=O)C1(C(C)(C)CC)CC(CSc2nc3ccccc3[nH]2)OC1=O (stereo unspecified)	Cav32 inh -6.8 (no result: Mac1 fbg enh, Mac1 fbg inh)
O=C(NCCc1ccccc1)C(=O)NCC1(c2ccccc2)CCCC1	none (no result: Mac1 fbg enh, Mac1 fbg inh)
CC1(C)Cc2cccc(OCC(=O)Nc3cccnc3)c2O1	none
O=C(Nc1cccnc1)c1cc2c(ccc3ccccc32)o1	none
Cc1cccc2sc(NC(=O)C3c4ccccc4Oc4ccccc43)nc12	Cav32 inh -3.3 (no result: MRP reversal)
O=[N+]([O-])c1ccc(N2CCOCC2)cc1SCc1ccco1	none (no result: MRP reversal, Cav32 inh, Mac1 fbg enh, PTK2B oligo ant, Mac1 fbg inh)
CCc1nnc(NC(=O)CCC(=O)N2CCN(CCOc3ccc(C)cc3)CC2)s1	MRP-1 activ 5.6
O=C(CN1CCN(S(=O)(=O)c2ccccc2)CC1)Nc1ccc2c(c1)OCO2	none
CCOC(=O)C1CCCN(C(=O)c2ccccc2NC(C)=O)C1 (stereo unspecified)	none
CS(=O)(=O)N(CC(=O)N1CCN(c2ccccc2)CC1)c1ccc(Cl)c(C(F)(F)F)c1	Cav32 inh -5.3
COc1c(N2CCN(C(=S)NCc3ccccc3)C(C)C2)c(F)cc2c(=O)c(C(=O)O)cn(C3CC3)c12 (stereo unspecified)	Cav32 inh 2.84
NC(=O)c1ccccc1NC(=O)/C=C/c1c(Cl)cccc1Cl	none (no result: MRP reversal, Mac1 fbg enh, Mac1 fbg inh)
Cc1cccc(Oc2nc(-c3ccccc3)cc(C)c2S(C)(=O)=O)c1C	Cav32 inh -3.9
CCN(C(=O)CCc1nc(-c2ccc(OC)cc2)no1)c1cc(OC)ccc1OC	Cav32 inh -6.5
OC(CCCN1CCC(O)(c2ccc(Cl)cc2)CC1)c1ccc(F)cc1 (stereo unspecified)	none (no result: Mac1 fbg enh, PTK2B oligo ant, Mac1 fbg inh)
COC(=O)c1ccccc1NC(=O)c1cnn2c(C(F)F)cc(C3CC3)nc12	PTK2B oligo ant -3.62 (no result: MRP reversal)

Assay outcomes deposited in PubChem BioAssay by several laboratories.
